Sampled rows, rich in hits. Any-hit rate of the full collection: about 11%.
PI5P4K alpha inh: qHTS for Inhibitors of phosphatidylinositol 5-phosphate 4-kinase (PI5P4K); Phosphatidylinositol 5-phosphate 4-kinase type-2 alpha (Homo sapiens), P48426; PI5P4Kalpha enzyme, ADP-Glo luminescence, 60 min; hits give low values; max response, %; 330,000 compounds, 1.2% hits; AID 652105, 2013; active = max response of -50% or lower; inconclusive = between -30% and -50%; inactive = -30% or higher; note: value at the top dose of about 77 µM
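ADP-Glo luminescence end-point read after a 60 min room-temperature kinase reaction of PI5P4Kalpha plus substrate, initiated with ATP at 5 microM final. Buffer: 0.038 M HEPES pH 7.4, EGTA, 0.1% CHAPS, 5% DMSO.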
HP1b chromo inh: HTS for Inhibitors of HP1-beta Chromodomain Interactions with Methylated Histone Tails; AlphaScreen HP1-beta / biotin-H3K9me3 peptide binding; 390,000 compounds, 0.56% hits; Potency, µM (highest dose often 114 µM), actives largely listed as inhibitors; Chromobox protein homolog 1 (Homo sapiens), P83916; note: nearly all actives have a fitted effect of over 70% in size
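AlphaScreen: HP1-beta (50 nM) preformed 30 min with biotin-H3(1-18)K9me3 peptide (50 nM) in PBS pH 7.4, 0.01% Tween-20. Compound added for 30 min at RT, then streptavidin donor/nickel chelate acceptor beads (10 ug/mL) for 30 min.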
BAZ2B inh: qHTS Assay for Inhibitors of BAZ2B. Bromodomain adjacent to zinc finger domain protein 2B (Homo sapiens), Q9UIF8. 360,000 compounds, 4.4% hits. AlphaScreen BAZ2B-H3K14Ac peptide displacement. Potency, µM (top dose mostly 114 µM), usual class: inhibitors; note: nearly all actives have a fitted effect of over 60% in size
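In this displacement format the biotinylated H3(5-23) peptide acetylated at Lys14 serves as ligand at 50 nM, with BAZ2B at 50 nM in PBS pH 7.4 containing 0.01% Tween-20. Donor and acceptor beads are 10 ug/mL final.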
JMJD2A Tudor: qHTS Assay for Inhibitors of JMJD2A-Tudor Domain; 390,000 compounds, 4.4% hits; Lysine-specific demethylase 4A (Homo sapiens), O75164; AID 504339, 2011; Potency, µM (highest dose often 114 µM), most hits filed as inhibitors; AlphaScreen JMJD2A-Tudor / H3K4me3 peptide binding; note: nearly all actives have a fitted effect of over 50% in size
Target sequence (O75164 whole entry, looked up, the tested form may be a part): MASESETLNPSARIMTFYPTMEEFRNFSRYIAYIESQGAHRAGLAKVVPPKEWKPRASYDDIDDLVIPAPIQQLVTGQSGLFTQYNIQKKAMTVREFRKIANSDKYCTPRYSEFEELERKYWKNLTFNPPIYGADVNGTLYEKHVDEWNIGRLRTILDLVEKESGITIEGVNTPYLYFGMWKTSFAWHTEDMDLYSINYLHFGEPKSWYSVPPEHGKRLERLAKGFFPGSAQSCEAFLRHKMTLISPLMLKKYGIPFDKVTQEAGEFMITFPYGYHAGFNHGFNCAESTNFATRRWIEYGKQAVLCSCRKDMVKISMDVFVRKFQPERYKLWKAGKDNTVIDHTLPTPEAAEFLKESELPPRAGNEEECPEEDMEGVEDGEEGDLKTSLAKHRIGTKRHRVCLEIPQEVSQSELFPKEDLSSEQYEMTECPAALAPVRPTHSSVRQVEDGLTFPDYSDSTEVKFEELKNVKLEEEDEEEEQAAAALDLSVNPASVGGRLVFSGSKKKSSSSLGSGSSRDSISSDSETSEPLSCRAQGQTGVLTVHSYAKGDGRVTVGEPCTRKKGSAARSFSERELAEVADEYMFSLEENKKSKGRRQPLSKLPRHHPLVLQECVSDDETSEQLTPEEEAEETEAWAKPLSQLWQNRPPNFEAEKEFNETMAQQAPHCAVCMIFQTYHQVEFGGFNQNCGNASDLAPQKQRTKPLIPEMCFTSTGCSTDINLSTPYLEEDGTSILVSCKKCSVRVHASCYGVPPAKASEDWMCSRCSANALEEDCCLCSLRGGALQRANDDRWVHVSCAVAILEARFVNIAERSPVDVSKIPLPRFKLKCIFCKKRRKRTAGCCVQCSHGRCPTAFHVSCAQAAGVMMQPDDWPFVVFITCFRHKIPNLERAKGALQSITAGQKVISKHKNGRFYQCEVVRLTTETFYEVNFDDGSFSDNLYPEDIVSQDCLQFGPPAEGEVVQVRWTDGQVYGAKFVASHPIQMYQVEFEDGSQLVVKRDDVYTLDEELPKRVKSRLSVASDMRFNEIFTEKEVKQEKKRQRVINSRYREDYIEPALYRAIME
G9a inh: qHTS Assay for Inhibitors of Histone Lysine Methyltransferase G9a. Histone-lysine N-methyltransferase EHMT2 (Homo sapiens), Q96KQ7. AID 504332, 2011. G9a H3K9 monomethylation, AlphaScreen, 2 h. Potency, µM (top dose mostly 102 µM), hits mostly inhibitors. 350,000 compounds, 8.8% hits; note: nearly all actives have a fitted effect of over 75% in size
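Chemiluminescent proximity detection of H3K9 monomethylation, read after 10 min bead incubation in the dark. Reaction: 20 nM G9a, 500 nM biotin-H3K9 peptide, 20 uM SAM cofactor, 2 h, room temperature, following 15 min enzyme-compound preincubation.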
L3MBTL1 block: qHTS Assay for the Inhibitors of L3MBTL1 | Lethal(3)malignant brain tumor-like protein 1 (Homo sapiens), Q9Y468 | AlphaScreen L3MBTL1–H3K9me1 peptide binding | Potency, µM (doses to about 57.1 µM), actives largely listed as inhibitors | 230,000 compounds, 0.66% hits; note: nearly all actives have a fitted effect of over 60% in size
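First, the protein-peptide complex forms for 30 min at room temperature (L3MBTL1 50 nM, biotinylated H3K9me1 peptide 75 nM). Next, compounds are pin-transferred and incubated 30 min. Finally, AlphaScreen beads are added and read after 30 min.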
Of the large screens only hits and unclear results are named; the others gave an inactive call; ! = not confirmed by another sample. Unless noted, calls come from the whole dose curve; as a rule, active = well fitted inhibition curve with a large enough effect; inconclusive = small, poorly fitted or top-dose-only effect; inactive = no such curve, though single readings can be large or run the other way.

CN(C)CCNC(=O)/C(=N\O)c1ccccn1	BAZ2B inh inconclusive, G9a inh 50.1µM
CCN1CCN(CC(O)COc2cccc(OC)c2)CC1 (stereo not given)	G9a inh 56µM
CCN(Cc1ccccc1)S(=O)(=O)c1ccc(F)c(C(=O)Nc2cc(C(F)(F)F)ccc2Cl)c1	none (no result: PI5P4K alpha inh, L3MBTL1 block)
OC(CNCc1ccc(Cl)cc1)COc1ccccc1 (stereo not given)	HP1b chromo inh inconclusive, BAZ2B inh 56µM, JMJD2A Tudor 20µM (no result: L3MBTL1 block)
CCCCC/C=C\CC(O)/C=C/c1cccc(CC(O)CCCCO)n1 (stereo not given)	G9a inh 17µM! (no result: PI5P4K alpha inh, HP1b chromo inh, BAZ2B inh, JMJD2A Tudor, L3MBTL1 block)
CCOc1cc(C(=O)NCc2ccccc2)ccc1OCC(=O)N1CCOCC1	none
CCC(Sc1ncnc2sc(C)c(C)c12)C(=O)OC (stereo not given)	BAZ2B inh inconclusive, G9a inh 2µM (no result: L3MBTL1 block)
COc1cc(OC)cc(C(=O)N2CCCC(Nc3ccc(F)cc3)C2)c1 (stereo not given)	none (no result: G9a inh, L3MBTL1 block)
O=C(C1=C(O)C(=O)N(c2ncccn2)C1c1ccc(Cl)cc1)c1ccco1 (stereo not given)	BAZ2B inh 71µM (no result: G9a inh)
CC(C)Oc1ccc(C2C(C#N)=C(N)Oc3c2oc(CO)cc3=O)cc1 (stereo not given)	none (no result: L3MBTL1 block)
CC1CCc2nc3ccc(S(=O)(=O)N4CCC(C(=O)N5CCCCCC5)CC4)cc3c(C(=O)O)c2C1 (stereo not given)	G9a inh 45µM (no result: L3MBTL1 block)
CCOC(=O)c1c2c(n(-c3ccc(OC)cc3)c1C)C(=O)C(=O)c1ccccc1-2	HP1b chromo inh inconclusive, JMJD2A Tudor 18µM (no result: BAZ2B inh, G9a inh, L3MBTL1 block)
C=CCn1c(-c2cc3cccc(OC)c3o2)n[nH]c1=S	PI5P4K alpha inh inconclusive, BAZ2B inh inconclusive, JMJD2A Tudor 39.8µM, G9a inh 6.31µM
CN(C)CCCNCCCNC(=O)/C(=N\O)c1ccccc1	JMJD2A Tudor inconclusive, G9a inh 50.1µM (no result: L3MBTL1 block)
COc1cc(/C=C2\SC(c3ccc(C)cc3)=NC2=O)cc(OC)c1OC	HP1b chromo inh inconclusive, JMJD2A Tudor 56µM, G9a inh 1µM (no result: PI5P4K alpha inh)
CCOc1cc(CNc2ccc(OC)cc2)cc(Br)c1OCC(=O)NC(C)(C)C	HP1b chromo inh inconclusive, BAZ2B inh 18µM, JMJD2A Tudor 22µM, G9a inh inconclusive, L3MBTL1 block inconclusive (no result: PI5P4K alpha inh)
CN(C)c1nc(N2CCOCC2)nc(N(c2ccccc2)c2ccccc2)n1	G9a inh inconclusive
Cc1ccc2oc(=O)c(S(=O)(=O)c3ccc(C(C)(C)C)cc3)cc2c1	none (no result: PI5P4K alpha inh, L3MBTL1 block)
COc1ccc(NC2CCCN(Cc3cccc4cnccc34)C2)cc1OC (stereo not given)	BAZ2B inh inconclusive, JMJD2A Tudor inconclusive, G9a inh inconclusive
Cc1cc(C2=NNC(=NCCc3ccccc3)SC2)c(C)n1-c1c(C)n(C)n(-c2ccccc2)c1=O	none (no result: L3MBTL1 block)
Cc1ccc(CCNC(=O)CCS(=O)(=O)c2cc3c(cc2Cl)NC(=O)CO3)cc1	none (no result: PI5P4K alpha inh, L3MBTL1 block)
CC1=C(C(N)=O)C(c2cccc(F)c2)n2nc(SCc3ccccc3)nc2N1 (stereo not given)	none (no result: PI5P4K alpha inh, L3MBTL1 block)
CNCC(O)COc1ccccc1 (stereo not given)	none (no result: PI5P4K alpha inh, L3MBTL1 block)
COc1cc(C2C(C#N)=C(N)Oc3c2oc(CO)cc3=O)ccc1OC(C)C (stereo not given)	JMJD2A Tudor 16µM, G9a inh inconclusive (no result: PI5P4K alpha inh)
Cc1ccc(CNC(=O)c2cccc(Nc3nc4ccccc4n4nnnc34)c2)cc1	G9a inh inconclusive (no result: PI5P4K alpha inh, L3MBTL1 block)
CC(=O)c1ccccc1C(=O)N1CCCC(CNC(=O)c2ccccc2Cl)C1 (stereo not given)	JMJD2A Tudor 28.2µM (no result: L3MBTL1 block)
CCOc1ccc(CCNC(=O)c2cnc3sc(N4CCC(C)CC4)nn3c2=O)cc1	none (no result: PI5P4K alpha inh, L3MBTL1 block)
Cn1nnc2c(N3CCN(c4ccc(F)cc4)CC3)ncnc21	JMJD2A Tudor 40µM (no result: PI5P4K alpha inh, L3MBTL1 block)
COc1ccccc1CNC(=O)c1ccc(-c2ccccc2)cc1	G9a inh 45µM
O=C(CN1CCCC1)NCc1ccccc1	none
CCn1c(SCc2ccc(Cl)c(Cl)c2)nnc1C(C)NC(=O)c1ccc(OC)cc1 (stereo not given)	BAZ2B inh inconclusive
